# The entries come from a sample that favours hits as a whole.
# KDM5B inhibitor: Primary screen for KDM5B Histone Demethylases FDH-coupled qHTS; Lysine-specific demethylase 5B (Homo sapiens), Q9UGL1; KDM5B demethylase, FDH-coupled NADH fluorescence (FDH is formaldehyde dehydrogenase); Potency, µM (top dose mostly 57.7 µM), hits mostly inhibitors; 220,000 tested, 2.6% active; AID 1347165, 2019; active = well fitted inhibition curve with a large enough effect; note: 0% is about no effect; nearly all actives have a fitted effect of over 70% in size
#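 Here, H3K4me3 peptide (12.5 µM in substrate mix) is demethylated by KDM5BΔAP, 200 nM final, after 10 min compound exposure. Formaldehyde product is coupled through FDH (0.25 U/mL in mix) to NADH fluorescence; 30-min ΔRFU feeds dose-response curves.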
# Active calls of the source: *; i = inactive. Potency is the fitted concentration of half-maximal effect.
SMILES,KDM5B inhibitor
COc1cc(C)c(C)cc1S(=O)(=O)n1nnc2ccccc21,i
CC1CC(=O)Nc2ccccc2N1C(=O)Cn1cnc2c(Cl)cc(Cl)cc2c1=O (stereo not given),i
Cc1ccc(-c2nc3cnccn3c2NCCC(=O)N2CCCCC2)cc1,32µM*
O=C1CC(c2ccccc2)N(C(=O)Cc2cccc(F)c2)CCCCCCN1 (stereo not given),i
CCCCCCCCCCS(=O)(=O)CCCCCl,i
CN1C(=O)COc2ccc(NC(=O)C(=O)NC3CC(C)(C)NC(C)(C)C3)cc21,i
O=C(NCc1ccc(F)cc1F)c1cc2n(n1)CC(c1ccc3c(c1)OCO3)OC2 (stereo not given),28µM*
CCn1ccc(C(=O)NCC2Cn3cccc3CN2Cc2ccccc2)n1 (stereo not given),28µM*
CCCN(Cc1nnc(-c2ccccc2Cl)o1)C(=O)c1ccc(C#N)cc1,i
COCCN(CC1CCCO1)CC1CCCO1 (stereo not given),i
CCc1nc2c(sc3ncccc32)c(=O)n1CC(=O)Nc1ccc(C(C)C)cc1,i
O=C(c1cc(F)ccc1F)C1CCN(CCc2ccncc2)CC1,i
CS(=O)(=O)NC[C@H]1O[C@@H](CC(=O)N2CCN(c3ccccn3)CC2)[C@H](O)[C@@H]1O,35µM*
COCCN1Cc2nc(-c3cc(F)cc(F)c3)ccc2OCC1=O,i
Cn1cnc2cc(C(=O)N[C@@H]3COCC[C@@H]3OCc3cscn3)ccc21,i
CN1CCN(C(=O)CC[C@@H]2CNC(=O)[C@@H]3C[C@H](NC(=O)Nc4ccccc4)CN23)CC1,i
CCN(CC)c1cc(CCC(=O)NCCCN2CCN(C)CC2)ccn1,25µM*
CCc1nc2c(c(-c3ccc(O)cc3)n1)CCN(Cc1ccc(C(F)(F)F)cc1)CC2,i
c1ccc(N2CCN(c3cc4c(cn3)CN(Cc3ccncc3)CCN4)CC2)nc1,i
Cc1nc(CN2CC3(CCN(C)C3)c3cc(C(=O)Nc4ccccc4)ccc32)cs1 (stereo not given),i
CN1CCN(S(=O)(=O)c2cc(Br)cc(C(=O)O)c2)CC1,i
CC(C)C(NC(=O)c1ccc(S(=O)(=O)N(C)C)cc1)c1ccc2c(c1)OCCO2 (stereo not given),i
CC1(CNc2ccccc2)COc2ccc(C(=O)N3CC(O)C3)cc2N1 (stereo not given),i
O=C(COc1cc(Cl)cc(Cl)c1)N1CCNC1=O,i
C=CCNC(=O)NC(=O)CN(CC(O)CC)c1ccccc1 (stereo not given),i
SMILES,KDM5B inhibitor
O=C(CNc1cc(Cl)ccc1N1CCOCC1)Nc1ccccc1Cc1ccccc1,i
CC(C)Sc1nnc(-c2nn(Cc3ccccc3)c(=O)c3ccccc23)o1,i
COc1ccc(OCC(=O)NC2CCCN(c3ncccn3)C2)cc1 (stereo not given),i
CC1CCN(C(NC(=O)c2cccs2)C(=O)c2ccccc2)CC1 (stereo not given),i
O=C(Cn1ccn2nc(-c3ccc(F)cc3)c(CO)c2c1=O)Nc1cccc(Br)c1,i
Cn1c(=O)[nH]c(=O)c2c1nc(SCCc1ccccc1)n2CCc1ccccc1,i
CCCCN(C)S(=O)(=O)NC1CCCN(c2ncccn2)C1 (stereo not given),i
COC(=O)c1cccc(OS(=O)(=O)c2ccc3oc(=O)ccc3c2)c1,i
c1ccc(Nc2cc3c(cn2)NCCN(Cc2ccsc2)C3)cc1,35µM*
Cc1cccc(-n2nc(-c3c(C)nc4scc(CC(=O)NC(C)C)n4c3=O)cc2C)c1C,25µM*
CCN(CC)S(=O)(=O)c1ccc(OC)c(NC(=O)c2nn(C(C)C)c(=O)c3ccccc23)c1,i
CC(C)n1nc(OC(C)(C)C(=O)NC2CC2)c2cc(CN3CCOCC3)ccc21,32µM*
Cc1ccc(-c2cc3c(nc2-c2ccccc2)nc(C(=O)NCCN(C)C)n3C)cc1,i
CN(C)c1cccc(C(=O)N2CCC3(CC2)N=C(c2ccccc2)NO3)c1,i
CC(=O)NC1(C)CCN(Cc2ccc(-c3ccc(N4CCOCC4)cc3)cc2)C1 (stereo not given),28µM*
O=C(c1cc(C2CC2)nc2onc(C3CCNCC3)c12)N1CCOCC1,56µM*
COc1cccc(Nc2cc3c(cn2)CN(Cc2ccncc2)CCN3)c1,i
CCCCCn1nc(C(=O)Nc2nc(C)c(C(C)=O)s2)c2ccccc2c1=O,i
Cc1oc(-c2ccccc2)nc1C(=O)N1CCN(CC(=O)N2CCOCC2)CC1,i
CCC[C@H]1CN(CCCOc2ccc(C(N)=O)cc2)C[C@@H]1NC(C)=O,i
Cc1ccc(C)c(-c2cc(C(=O)NC3CCCC3)c3cc(Br)ccc3n2)c1,i
COc1ccc(Br)c2c1/C(=N/OC(=O)c1cccc3ccccc13)CC2,i
CCCNC(=O)NCC1c2cc(OC)c(OC)cc2CCN1C(=O)NC(C)C (stereo not given),22µM*
COc1cc(Br)cc2cc(-c3nc(-c4ccc(C(F)(F)F)cc4)no3)c(=O)oc12,i
O=C1CC2CCN(Cc3ccccc3)CC2CCN1 (stereo not given),i
SMILES,KDM5B inhibitor
O=C(Nc1cccc(-c2ccc(N3CCOCC3)nn2)c1)Nc1ccc2c(c1)CCC2,i
O=C(NCCc1ccccc1F)c1ccncc1,i
Cc1cc(C(=O)N[C@H](C)c2onc(-c3cccnc3)c2C(=O)O)nn1C,i
COc1ccc(-c2cc(N3CCN(C(=O)c4cccc(F)c4)CC3)n[nH]2)cc1,i
Cc1nn(-c2ncnc3nc[nH]c23)c2c1C(c1ccc(F)c(F)c1)CC(=O)N2 (stereo not given),i
CC(=O)Nc1cc(C(=O)NC2CCCCC2)c2ccc(C)nc2c1,22µM*
COc1ccc(C2Cn3nnc(C(=O)N4CCN(C(=O)Cc5ccccc5C)CC4)c3CO2)cc1 (stereo not given),i
Cc1ccccc1NC(=O)c1cnc2c(c1)N(C(=O)CCc1ccccc1)CCC2,i
Cc1cnc(C2CC2)n1C1CCCN(C(=O)c2nn(C)c3ccccc23)C1 (stereo not given),i
CCCCNc1nc2c(c(=O)n(C)c(=O)n2C)n1Cc1ccc(F)cc1,i
O=C(c1cc(-c2ccc(Cl)cc2)on1)N(Cc1ccco1)Cc1cccs1,i
NC(=O)C1CCN(C(=O)Cc2cccc(C(F)(F)F)c2)CC1,i
Nc1cccc(/C=C/C(=O)c2ccccc2)c1,i
O=C(CCC[C@@H]1[C@H]2CCCN3CCC[C@@H](CN1Cc1ccccc1)[C@@H]23)Nc1cccnc1,i
Cc1cc(C)c2c(CC(=O)NCc3ccccc3)coc2c1,i
COCc1nnc2n1CCC(NC(=O)Cc1c[nH]c3ccccc13)CC2 (stereo not given),i
O=C(Cc1cccc(F)c1)N1CCOCC12CCN(Cc1ccccc1)CC2,i
Cc1ccc(S(=O)(=O)N2CCC(C(=O)NCc3cnn(-c4ccccc4)c3)CC2)cc1,i
CCOc1cccc(-c2noc(-c3nnn4c3COC(c3cccc(OC)c3)C4)n2)c1 (stereo not given),25µM*
COCC(=O)N1CCC(C(=O)NCC2(c3ccccc3)CCCCC2)CC1,i
Cn1ncc2c(C(=O)NCC3CC3)cc(-c3cccnc3)nc21,100µM*
O=C1c2cccn2CC(CNS(=O)(=O)c2ccccc2)N1Cc1ccccc1 (stereo not given),i
NC(=O)c1cccc(CNC(=O)C2CCCC2)c1,i
COc1ccc(CN2CCn3c(nnc3C3CCNCC3)C2)cc1,i
COCCNc1nc(-c2ccc(NC(C)=O)cc2)cs1,i
CC1(C)CC(NC(=S)Nc2ccc(F)cc2)CC(C)(C)N1,i
CC(C)c1noc(-c2ccn3c(CNC(=O)c4ccoc4)nnc3c2)n1,28µM*
